NPR1 activator – GC-A (human) enzyme activation; actives 0.14% (n = 370,000); HEK293 GC-A cells, cGMP TR-FRET, EC30 ANP; 0% at EC30 ANP, 100% saturating ANP; activation, % at 10 µM; P16066; in the data active means activation above about 40%
PfG6PD inh – PfG6PD (Plasmodium falciparum) enzyme inhibition | actives 0.78% (n = 350,000) | PfGluPho enzyme, NADPH resazurin-diaphorase fluorescence | inhibition, % at 20 µM;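 active means inhibition reaching at least a set limit at 20 µM in the primary screen, cut at about 59% in these data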
APOBEC3G inh – inhibitors of human APOBEC3G DNA deaminase; actives 0.28% (n = 330,000); inhibition, % at 20 µM; Q9HC16; AID 493012; recombinant A3G, ssDNA deamination FAM/TAMRA fluorescence;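 active means inhibition of at least 40% at 20 µM, with no more than 30% in the related APOBEC3A deaminase screen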
APOBEC3A inh – blocks human APOBEC3A ssDNA deamination; P31941; recombinant A3A, FAM/TAMRA ssDNA deamination fluorescence; inhibition, % at 20 µM; actives 0.41% (n = 330,000); AID 493011;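 active means at least 40% inhibition at 20 µM here, with at most 30% in a related deaminase screen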
Neddyl block – cullin neddylation inhibition; AID 651699; TR-FRET cullin neddylation, biochemical; inhibition, % at 25 µM; actives 0.58% (n = 360,000); P61081+Q13564; in the data active means inhibition above about 36%
Target sequence (P61081 whole entry, looked up): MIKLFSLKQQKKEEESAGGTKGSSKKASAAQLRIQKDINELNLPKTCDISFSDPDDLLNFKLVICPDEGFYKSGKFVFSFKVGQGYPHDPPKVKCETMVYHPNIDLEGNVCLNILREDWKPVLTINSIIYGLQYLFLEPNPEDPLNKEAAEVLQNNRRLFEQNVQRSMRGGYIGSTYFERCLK
Target sequence (Q13564 whole entry, looked up): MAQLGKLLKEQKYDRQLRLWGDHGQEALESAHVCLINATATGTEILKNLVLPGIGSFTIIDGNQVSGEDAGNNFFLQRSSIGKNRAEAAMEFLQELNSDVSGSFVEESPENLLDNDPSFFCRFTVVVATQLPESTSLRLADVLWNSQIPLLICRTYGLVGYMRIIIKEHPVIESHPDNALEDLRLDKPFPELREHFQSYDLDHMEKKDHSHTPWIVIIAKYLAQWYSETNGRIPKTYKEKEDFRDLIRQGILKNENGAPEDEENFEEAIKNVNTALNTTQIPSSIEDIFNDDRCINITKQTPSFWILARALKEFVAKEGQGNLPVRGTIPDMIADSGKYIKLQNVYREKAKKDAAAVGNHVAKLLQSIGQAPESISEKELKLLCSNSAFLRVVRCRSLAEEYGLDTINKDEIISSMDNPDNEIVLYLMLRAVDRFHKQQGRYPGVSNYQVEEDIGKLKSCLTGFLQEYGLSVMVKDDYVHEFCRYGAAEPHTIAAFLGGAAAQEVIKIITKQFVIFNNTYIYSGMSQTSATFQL
GC-B act – GC-B (human) receptor activation; activation, % at 10 µM; HEK293-GC-B cells, CNP EC30, cGMP TR-FRET; 0% at EC30 CNP, 100% saturating CNP; actives 0.11% (n = 370,000); AID 1920062;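 active means activation at 10 µM reaching about 35% in either raw or pattern-adjusted values, limit read from the data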
A3A conf – confirmation of human APOBEC3A DNA deaminase inhibitors | shares compounds with APOBEC3A inh | recombinant A3A, ssDNA deaminase UDG fluorescence assay | inhibition, % at 20 µM | actives 63% (n = 1,400) | AID 493151;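 active means inhibition reaching a set limit, 80% of the first screen's cutoff, at 20 µM in any replicate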
UDG ctr A3A – counter-screen for APOBEC3A inhibitors: UDG | shares compounds with APOBEC3A inh | UDG counterscreen, FAM/TAMRA uracil oligo fluorescence | inhibition, % at 20 µM | 1,000 tested, under 10 active | AID 504714; call rule not given here
APOBEC3G confirm – confirmation of human APOBEC3G DNA deaminase inhibitors; shares compounds with APOBEC3G inh; recombinant A3G ssDNA deaminase, UDG/FAM-TAMRA fluorescence; inhibition, % at 20 µM; actives 72% (n = 890); AID 493152;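 active means inhibition reaching a set limit in any replicate at 20 µM, the limit being 80% of the first screen's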
UDG ctr A3G – inhibits E. coli UDG, flagging false APOBEC3G inhibitors | shares compounds with APOBEC3G inh | AID 504715 | 710 tested, under 10 active | UDG counterscreen, FAM/TAMRA oligo fluorescence | inhibition, % at 20 µM;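 active means compounds giving 40% or more inhibition at 20 µM in any one of the three replicates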;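 further: inhibitors lower the FAM signal released by uracil excision and alkaline cleavage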
PfG6PD confirm – PfG6PD inhibition, single-dose confirmed; shares compounds with PfG6PD inh; recombinant PfGluPho, NADPH-diaphorase-resazurin fluorescence; inhibition, % at 20 µM; actives 34% (n = 2,400); AID 504753;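 active means inhibition of at least 50% at 20 µM in any single replicate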
Neddyl conf – cullin neddylation inhibition, confirmation; shares compounds with Neddyl block; TR-FRET cullin neddylation biochemical assay; calls only at 25 µM; actives 13% (n = 1,800); in the data active means inhibition above about 40%;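 further: neddylation substrate is the cullin 1 ring ligase complex with SKP2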
Hits are given with their value; - = inactive; . = not tested or not shown. This is a sample that favours compounds with a hit; in the whole collection about 2% have one here.

SMILES | NPR1 activator | PfG6PD inh | APOBEC3G inh | APOBEC3A inh | Neddyl block | GC-B act | A3A conf | UDG ctr A3A | others
COc1ccc(C(=O)OCC[N+]2(C)CCOCC2)cc1 | - | - | - | 61 | - | - | 73 | -
COCCN1Cc2cc(C(=O)OC)c3c(c2C1=O)c1cc(F)ccc1n3C(=O)c1ccccc1 | - | . | . | . | . | - | . | .
C/C(=N/NC(=O)COc1ccc(C(C)(C)C)cc1)c1ccc(N2CCOCC2)cc1 | - | - | . | . | - | - | . | .
COc1ccccc1OCC(=O)N/N=C/C=C/c1ccc([N+](=O)[O-])o1 | - | - | - | 45 | - | - | 19 | -
CCCOc1cccc(C2C(C(=O)c3cc4ccccc4o3)=C(O)C(=O)N2c2cc(C)on2)c1 (configuration not stated) | - | - | - | 57 | 44 | - | - | - | Neddyl conf=-
CC(=O)Nc1nc(CC(C)C)cc(-c2ccco2)c1C#N | - | - | - | 40 | 45 | - | 51 | - | Neddyl conf=-
C/C=C(/C)C(=O)Nc1cccc(C2=NOC3(C2)C[C@H](C(N)=O)N(C(=O)c2ccc(Cl)cc2)C3)c1 (some centres not stated) | - | - | - | - | - | - | . | .
O=C(O)CCN1C(=O)/C(=C2\C(=O)N(Cc3ccccc3Cl)c3ccccc32)SC1=S | - | . | - | - | - | - | . | .
CCOc1ccc2nc(SC3CC(=O)N(c4ccccc4)C3=O)sc2c1 (configuration not stated) | . | - | - | - | - | . | . | .
CCOc1ccccc1NC(=O)CSc1ncnc2c1oc1ccccc12 | - | - | - | - | . | - | . | .
O=P(c1ccccc1)(c1ccccc1)c1cc(S(=O)(=O)O)ccc1O | - | - | - | 83 | - | - | 63 | -
C[N+](C)(C)CCCN(Cc1ccc2c(c1)OCO2)C(=O)NC1CCCCC1 | - | - | - | 56 | - | - | 72 | -
Cc1cccc2nc(C(=O)Nc3cc(Cl)ccc3-n3cncn3)cn12 | - | - | - | 49 | - | - | 36 | -
COC(=O)[C@]12C[C@H](CC(=O)NCCCN3CCCC3=O)C(=O)N(Cc3cccc4ccccc34)C1=C[C@H](C(C)(C)C)O[C@@H]2C | - | . | . | . | . | - | . | .
O=C([C@@H]1C[C@H]1c1ccccc1)N1CC[C@H]2[C@H](CCCN2Cc2ccc(F)cc2)C1 | - | . | . | . | . | - | . | .
COc1ccc(/C=C2/CN(Cc3ccc(OC)cc3OC)C3=NC(c4ccc5ccccc5c4)CC(=O)N32)cc1 (configuration not stated) | - | . | . | . | . | - | . | .
COC(=O)C1=C(C)N(Cc2ccccc2)C(=NCC(C)C)N[C@H]1c1ccccc1 | . | - | - | 64 | . | . | 58 | -
COc1ccc(-n2cc(-c3ccccc3)[nH]c2=S)cc1 | - | - | - | - | - | - | . | .
CCOC(=O)[C@]12CCCCC/C=C\1N(Cc1ccc(OC)cc1)C(=O)[C@H]2CC(=O)NCCCCc1ccccc1 | - | . | . | . | . | - | . | .
O=C(/C=C/c1ccco1)Nc1scc(-c2ccccc2)c1C(=O)O | - | 75 | - | 59 | - | - | 69 | - | PfG6PD confirm=-
CCOC(=O)N1CCN(c2ccc(C(=O)c3cccc(F)c3)cc2)CC1 | . | - | - | 45 | - | . | - | -
CCC[C@H](/C=C/C(=O)OC(C)(C)C)Sc1ccc(OC)cc1 | - | . | . | . | . | - | . | .
Cc1nc2nc(C)n(-c3ccccc3)c2s1 | - | - | - | - | - | - | 47 | -
COCc1c(C(=O)N2CCN(Cc3nc4ccccc4s3)CC2)oc2ccccc12 | - | - | - | 63 | - | - | 72 | -
Cc1ccc(Cc2c(-c3ccc(C#N)cc3)nc3ccc(Br)cn23)cc1 | - | - | . | . | - | - | . | .
SMILES | NPR1 activator | PfG6PD inh | APOBEC3G inh | APOBEC3A inh | Neddyl block | GC-B act | A3A conf | UDG ctr A3A | others
COC(=O)[C@H](CC(C)C)N(CCCc1cn(Cc2ccccc2)nn1)S(=O)(=O)c1ccccc1Br | - | . | . | . | . | - | . | .
C=C(C)C(=O)Nc1cccc(C2=NOC3(C2)C[C@H](C(N)=O)N(C(=O)/C=C/C)C3)c1 (some centres not stated) | - | - | 86 | - | - | - | . | . | APOBEC3G confirm=91;UDG ctr A3G=-
CCOC(=O)c1cccc(NC(=O)Cn2cc3c(n2)CCC(C)C3)c1 (configuration not stated) | - | - | 47 | - | - | - | . | . | APOBEC3G confirm=-
Cc1cccc(OCC(C)CN2CCC(C(O)(c3ccccc3)c3ccccc3)CC2)c1 (configuration not stated) | - | . | . | . | . | - | . | .
N#C/C(=C\c1c[nH]c2ccccc12)C(=O)NCC1CCCO1 (configuration not stated) | - | - | - | 63 | - | - | 64 | -
COc1ccccc1NC(=O)OC1CCC12CCCCC2 (configuration not stated) | - | . | . | . | . | - | . | .
CCn1c(C)[n+](CC(O)COCC2CC=CCC2)c2ccccc21 (configuration not stated) | - | - | - | 66 | - | - | 75 | -
CS(=O)(=O)c1ccc(-c2nnn(CC(N)=O)n2)cc1 | - | - | - | 50 | - | - | - | .
O=[N+]([O-])c1cc(/C=N/n2c(-c3cccnc3)n[nH]c2=S)ccc1Cl | - | - | - | - | - | - | . | .
C[N+]1(CC(O)COCC2COc3ccccc3O2)CCOCC1 (configuration not stated) | - | - | - | 86 | - | - | 46 | .
O=C(CC1(O)C(=O)Nc2cc(Cl)cc(Cl)c21)c1ccccc1O (configuration not stated) | - | - | - | 65 | - | - | - | -
CCCCc1ccc(NC(=O)Nc2c(C)n(C)n(-c3ccccc3)c2=O)cc1 | - | - | - | 62 | - | - | - | -
COC(=O)[C@]12C[C@H](CC(=O)N3CCOCC3)C(=O)N(Cc3ccco3)C1=C[C@H](C(C)(C)C)O[C@@H]2C | - | . | . | . | . | - | . | .
Cc1ccc(NC(=O)CN2C(=O)S/C(=C/c3ccc(-c4cccc(C(=O)O)c4)o3)C2=O)cc1 | - | - | . | . | - | - | . | .
Nn1c(SCC(=O)Nc2ccc(OCc3ccccc3)cc2)nnc1-c1cc(-c2ccccc2)n[nH]1 | - | . | . | . | . | - | . | .
N[C@H](C(=O)Nc1ccc(Cl)cc1C(=O)c1ccc[nH]1)c1ccccc1 | - | . | . | . | . | - | . | .
Cc1cccc(C(=O)Oc2ccc(/C=N/NC(=O)c3cc(O)cc(O)c3)cc2)c1 | - | - | - | 69 | - | - | 77 | -
COc1ccc(Cl)cc1N(CC(=O)Nc1ccc2c(c1)OCO2)S(C)(=O)=O | - | - | - | 42 | - | - | - | .
CCOc1cc(N2CCOCC2)c(OCC)cc1NC(=O)c1cc(S(=O)(=O)N2CCOCC2)ccc1Cl | - | - | - | - | - | - | . | .

High-throughput results deposited in PubChem by Sanford-Burnham Center for Chemical Genomics.
